# Screens deposited in PubChem by The Scripps Research Institute Molecular Screening Center.
# TTR transcr act – TTR transcription activation, primary screen | SH-SY5Y TTR promoter Gaussia luciferase, luminescence; 100% = recombinant luciferase protein wells | activation, % at 16.7 µM | 92,000 compounds, 1.3% hits | AID 1117267;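 active = activation above the mean of all tested compounds plus 3 SD, cut at about 9.5% in these data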;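 note: cells exposed to compounds for one day before reading; 0% = median of all test compound wells on the plate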
# HuH7 TTR inh – HuH7 TTR transcription inhibition, counter-screen | shares compounds with TTR transcr act | HuH7 TTR promoter-Gaussia luciferase reporter, luminescence | inhibition, % at 16.7 µM | 1,100 compounds, 4% hits;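 active = average inhibition above the solvent-only control wells' mean plus 3 SD, cut at about 15% in these data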;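 note: 0% = cells with DMSO only and 100% = cells with inhibitor control FD; inhibitors lower well luminescence so higher value means more inhibition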
# TTR act confirm – human TTR transcription activation, confirmation. shares compounds with TTR transcr act. AID 1117280. 1,100 tested, under 10 active. activation, % at 16.7 µM. SHSY5Y TTR promoter Gaussia luciferase, luminescence; 100% = purified Lucia enzyme wells, no cells;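 active = mean activation above a set limit taken from the earlier primary screen, cut at about 11% in these data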;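 note: 0% = DMSO-treated cells and 100% = recombinant Lucia luciferase without cells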
# An asterisk follows results filed as active. Only a selection was taken, and hits are over-represented in it overall.
SMILES,TTR transcr act,others
COc1cccc(C2=NOC(C(=O)Nc3ccc4c(c3)OCO4)C2)c1OC (configuration not stated),0,
C/C(Cl)=C\C[N+](C)(C)CC(=O)OCCc1ccccc1,3,
O=S(=O)(Oc1ccccc1-c1ccccc1)c1ccccc1,-1,
O=C(COc1cccnc1[N+](=O)[O-])Nc1ccc2c(c1)CCC2,-1,
CCCCNC(=O)NS(=O)(=O)c1cnccc1Sc1ccc(Cl)cc1,16*,HuH7 TTR inh=-17;TTR act confirm=0
CC(=NNC(=O)Cn1ccc(C(F)(F)F)n1)c1ccc(-n2ccnc2)cc1,6,
CCSc1nnc(NC(=O)[C@@H](NC(=O)c2ccccc2)C(C)C)s1,-1,
O=C(Cc1ccc(Cl)cc1)Nc1cccc(-c2nnc(-c3ccco3)o2)c1,0,
COc1ccc(C)cc1NC(=O)C(=O)NNC(=O)COc1ccc(Cl)cc1,2,
c1cncc(CNc2nc(N3CCOCC3)nc(N3CCOCC3)n2)c1,1,
CC(C)CN(CC(C)C)CC(O)COc1ccccc1Br (configuration not stated),1,
CN(C)S(=O)(=O)c1cccc(NC(=O)COC(=O)c2cn(-c3ccccc3)nc2-c2ccccc2)c1,15*,HuH7 TTR inh=-16;TTR act confirm=0
CCCS(=O)(=O)C/C(N)=N/OC(=O)c1ccc(Cl)cc1,-1,
CSc1nc2[nH]ncc2c(=O)n1-c1ccccc1,3,
COc1ccc2nc3c(c(-c4ccccc4)c2c1)CCC3,-4,
Oc1[nH]c2ccccc2c1N=Nc1ccccc1F,-1,
Cc1cc(C)n(CC2CC(=O)N(c3ccc(C)c(Cl)c3)C2=O)n1 (configuration not stated),1,
COc1ccccc1-n1cnc2c(c1=O)c1nc3ccccc3nc1n2CCc1ccccc1,1,
Cc1sc2ncnc(Nc3ccccc3)c2c1C,15*,HuH7 TTR inh=-8;TTR act confirm=0
Cc1cc2nc(-c3cccc(Cl)c3)c(CC3CCCCC3)n2c(C)c1Br,2,
COc1cc(S(=O)(=O)NC2CCCCC2C)ccc1-n1cnnn1 (configuration not stated),14*,HuH7 TTR inh=-11;TTR act confirm=0
COCC(=O)N(C)c1nnc(-c2cnc(C)cn2)s1,9.7*,HuH7 TTR inh=-8;TTR act confirm=-1
CCOc1ccc(/C=C2/C(=N)N3OC(C)=CC3=NC2=O)cc1OC,9.9*,HuH7 TTR inh=-9;TTR act confirm=0
Cc1ccc(N2C(=O)/C(=C/c3ccco3)SC2=S)cc1,-2,
O=S(=O)(Nc1nccs1)c1cnc(Cl)c(Br)c1,1,
SMILES,TTR transcr act,others
Nc1nc2ccccc2n1S(=O)(=O)c1ccccc1,3,
O=C(CSc1nnc(Cc2ccccc2)o1)N1CCc2ccccc21,0,
COc1ccc(CCN2CC(C(=O)NCC(c3ccccc3)N(C)C)CC2=O)cc1OC (configuration not stated),1,
C[C@H]1CCC(=O)N([C@H](COc2ccccc2)Cc2ccccc2)CC1,14*,HuH7 TTR inh=-5;TTR act confirm=0
CC12COC3(C(=O)NCCc4ccccc4)CC1CCC32C (configuration not stated),3,
COc1ccc(OCCNS(=O)(=O)c2ccccc2)cc1,2,
O=C(Cc1cccc(NC(=O)C2CCN(C(=O)C3CCCC3)CC2)c1)Nc1cccc(C(=O)N2CCCC2)c1,2,
O=C(CCC(=O)N/N=C/c1ccco1)N/N=C/c1ccco1,-1,
Cc1ccc(NCCC(=O)c2cccc([N+](=O)[O-])c2)c(C)c1,16*,HuH7 TTR inh=-2;TTR act confirm=0
O=C(O)CCc1ccc(-c2ccccc2)n1NC(=O)c1ccco1,22*,HuH7 TTR inh=-19;TTR act confirm=0
Cc1cccc(NC(=O)C[n+]2cccc(C)c2)c1,-2,
N#CC1=C(N)C(C#N)(C#N)C(c2ccc[nH]2)C2CCCC=C12 (configuration not stated),2,
Cc1cccc(OCC(=O)NCc2n[nH]c(=O)c3ccccc23)c1,-2,
Cc1ccc(CCNC(=O)c2cc(S(=O)(=O)N3CCCCC3)c[nH]2)cc1,-2,
COc1ccc(C(=O)Nc2ccc(C(=O)NCCc3ccc(OC)c(OC)c3)cc2)cc1,2,
Cc1cc(C)nc(SCc2nnc(SCC(=O)N3CCCc4ccccc43)n2C)n1,4,
O=C(c1cccs1)N(CCO)Cc1cc2cc3c(cc2[nH]c1=O)OCCO3,7,
Cc1nc(NC(C)(C)CO)c([N+](=O)[O-])cc1[N+](=O)[O-],-1,
